TGFb SMAD3 inh – qHTS for Inhibitors of TGF-b; Potency, µM (series often up to 46.1 µM), for the others: at the highest dose activity, negative = inhibition, actives largely listed as inhibitors; AID 588855, 2011; 410,000 compounds, 1.2% hits; HepG2 CAGA-GFP TGF-b/SMAD3 reporter, GFP fluorescence, 18 h; TGF-beta stimulated, 500 pg/mL final; also: % is scaled to controls: 0 for no effect and ±100 for the full control effect; nearly all actives have a fitted effect of over 65% in size
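HEPG2 CAGA-GFP cells (1000/well, DMEM with 1% FBS) were pre-incubated 2 h at 37 degrees C, given compound by pin tool, then stimulated with TGF-beta at 500 pg/mL final for 18 h before per-cell GFP fluorescence imaging.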
DT40 TDP1 no CPT – qHTS for Inhibitors of human tyrosyl-DNA phosphodiesterase 1 (TDP1): qHTS in cells in absence of CPT; DT40 Tdp1-/- hTDP1 cells, no CPT, ATP luminescence, 48 h; Potency, µM (doses to about 46.2 µM), for the others: at the highest dose activity change, negative = growth inhibition, most hits filed as inhibitors; 420,000 compounds, 15% hits; also: % is scaled to controls: 0 for no effect and ±100 for the full control effect; nearly all actives have a fitted effect of over 55% in size
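Growth of hTDP1-complemented DT40 Tdp1-knockout cells is measured by ATP luminescence after at least 48 hr compound exposure at 37 °C, with DMSO substituting for the 20 nM CPT used in the parallel screen.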
ATXN viability – Viability Counterscreen for Primary qHTS for Inhibitors of ATXN expression; AID 651635, 2014; S2 cells (HEK-293 line with an ATXN2-luciferase reporter) viability, CellTiter-Fluor protease fluorescence, 24 h; 400,000 compounds, 0.49% hits; Potency, µM (doses to about 56.7 µM), usual class: cytotoxic; also: nearly all actives have a fitted effect of over 40% in size
ATXN2 expr inh – Primary qHTS for Inhibitors of ATXN expression; Potency, µM (top dose mostly 57 µM), for the others: top-dose activity change, negative = inhibition, actives largely listed as inhibitors; 360,000 compounds, 0.72% hits; HEK-293 ATXN2-luciferase reporter, luminescence, 24 h; also: % is scaled to controls: 0 for no effect and ±100 for the full control effect; nearly all actives have a fitted effect of over 55% in size
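ATXN2-luciferase reporter cells (luciferase flanked by upstream and downstream ATXN2 gene portions) were treated 24 h at 37 °C with compounds at up to 57 uM. SteadyGlo luminescence gave expression; GF-AFC fluorescence gave viability.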
TDP1 cell CPT – qHTS for Inhibitors of human tyrosyl-DNA phosphodiesterase 1 (TDP1): qHTS in cells in presence of CPT. chicken DT40 Tdp1-/-;hTDP1 cells + 20 nM CPT, ATP luminescence, 48 h. Potency, µM (highest dose often 46.2 µM), for the others: at the top dose activity change, negative = growth inhibition, most hits filed as inhibitors. 420,000 compounds, 12% hits. AID 686979, 2013; also: % is scaled to controls: 0 for no effect and ±100 for the full control effect; nearly all actives have a fitted effect of over 55% in size
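Chicken DT40 Tdp1-/- cells complemented with human TDP1, 400 cells/well, exposed to compounds plus 20 nM camptothecin for at least 48 h at 37 C; viability read as ATP content by CellTiter-Glo luminescence.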
HepG2 tox – qHTS for Inhibitors of TGF-b: Cytotox Counterscreen; HepG2 CAGA-GFP viability, ATP luminescence, 18 h; Potency, µM (titrated, usually from 46.1 µM), inactives show at the top dose activity change, negative = cytotoxicity, hits mostly cytotoxic; 410,000 compounds, 0.76% hits; AID 588856, 2011
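HepG2 CAGA-GFP cells (1000/well, DMEM with 1% FBS) received compound, then TGF-beta at 500 pg/mL final, and were incubated 18 hours at 37 degrees C. Viability was read by CellTiter-Glo luminescence. Media-only wells were set as complete cell-killing and DMSO as no toxicity.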
An asterisk follows results filed as active; ! = not active in a repeat. An excerpt weighted towards active compounds, which were near 17% of everything screened. Calls follow the shape of the dose curve; as a rule, active = well fitted curve in the direction sought with a large enough effect; inconclusive = small, poorly fitted or top-dose-only effect, or another doubt; inactive = no such curve, though single readings can be large; an effect the other way counts as inactive or inconclusive. Potency is read from the fitted curve at half-maximal effect.

For Cc1ccc(C2=CC(=O)C[C@H](c3ccc(Cl)cc3)C2)cc1 the results were TGFb SMAD3 inh inconclusive, DT40 TDP1 no CPT inconclusive, ATXN viability inactive, ATXN2 expr inh 4%, TDP1 cell CPT 23µM* and HepG2 tox -13%.
COc1ccc(NS(=O)(=O)c2cccc(C(=O)NNC(=O)c3ccc(NC(C)=O)cc3)c2)cc1 was read as TGFb SMAD3 inh -19%, DT40 TDP1 no CPT 0%, ATXN viability inactive, ATXN2 expr inh 0%, TDP1 cell CPT 14% and HepG2 tox -19%.
For CCOC(=O)CC(NS(=O)(=O)c1ccc(OC)c(C)c1)c1cccc([N+](=O)[O-])c1 (stereo unspecified) the results were TGFb SMAD3 inh 2%, DT40 TDP1 no CPT 8%, ATXN viability inactive, ATXN2 expr inh 10%, TDP1 cell CPT -5% and HepG2 tox 3%.
CCN(CC)CCP(=O)(c1ccccc1)c1ccccc1 was read as TGFb SMAD3 inh 10%, DT40 TDP1 no CPT 0%, ATXN viability inactive, ATXN2 expr inh 4%, TDP1 cell CPT -6% and HepG2 tox 11%.
For CCc1ccc(-c2csc(NC(=O)c3cccnc3)n2)cc1 the results were TGFb SMAD3 inh -7%, DT40 TDP1 no CPT 16µM*, ATXN viability inactive, ATXN2 expr inh 3%, TDP1 cell CPT inconclusive and HepG2 tox -4%.
CCOC(=O)CN1C(=O)CN(c2ccc(C)cc2)C1=O was read as TGFb SMAD3 inh 4%, DT40 TDP1 no CPT -11%, ATXN viability inconclusive, ATXN2 expr inh 52%, TDP1 cell CPT -8% and HepG2 tox -2%.
`CCC(=O)N1CCc2cc(S(=O)(=O)N3CCN(c4ccccn4)CC3)ccc21` gave TGFb SMAD3 inh -2%, DT40 TDP1 no CPT 12µM*, ATXN viability inactive, ATXN2 expr inh 6%, TDP1 cell CPT inconclusive and HepG2 tox -35%.
For Cc1ccccc1OCC(=O)NCC(=O)OCc1ccc(Br)cc1 the results were TGFb SMAD3 inh 0%, DT40 TDP1 no CPT -2%, ATXN viability inactive, ATXN2 expr inh -11%, TDP1 cell CPT inconclusive and HepG2 tox -25%.
For CC(C)(C)c1csc(NC(=O)CCS(=O)(=O)c2ccc(F)cc2)n1 the results were TGFb SMAD3 inh -25%, DT40 TDP1 no CPT 8.2µM*, ATXN viability inconclusive, TDP1 cell CPT 8.2µM* and HepG2 tox 13%.
CC1CCc2c(sc(NC(=O)c3cc(-c4ccc(F)cc4)on3)c2C(N)=O)C1 (stereo unspecified) was read as TGFb SMAD3 inh -2%, DT40 TDP1 no CPT -1%, ATXN viability inactive, ATXN2 expr inh 9%, TDP1 cell CPT -7% and HepG2 tox 3%.
CCOC(=O)[C@H]1[C@H]2COc3ccc(OC)cc3[C@@H]2N2C(=O)CN(Cc3ccccc3)C(=O)[C@@]12C was read as TGFb SMAD3 inh 0%, DT40 TDP1 no CPT inconclusive, ATXN viability inactive, ATXN2 expr inh 11%, TDP1 cell CPT -28% and HepG2 tox 1%.
CS(=O)(=O)Nc1cccc(-c2cncnc2NCc2ccccc2)c1 was read as DT40 TDP1 no CPT 10% and TDP1 cell CPT -3%.
C#Cc1cccc(NC(=O)c2ccc3c(c2)C(=O)N(Cc2cccnc2)C3=O)c1 was read as TGFb SMAD3 inh 8%, DT40 TDP1 no CPT 13%, ATXN viability inactive, ATXN2 expr inh 1%, TDP1 cell CPT -10% and HepG2 tox 0%.
For CCOC(=O)c1sc(NC(=O)CN2C(=O)NC3(CCC(C)CC3)C2=O)c(C(=O)OCC)c1C (stereo unspecified) the results were TGFb SMAD3 inh -11%, DT40 TDP1 no CPT -58%, ATXN viability inactive, ATXN2 expr inh 6%, TDP1 cell CPT -56% and HepG2 tox 0%.
CN1CCN(Cc2c(O)ccc3cc(-c4ccc(Cl)cc4)c(=O)oc23)CC1 was read as TGFb SMAD3 inh inconclusive, DT40 TDP1 no CPT inconclusive, TDP1 cell CPT 23µM* and HepG2 tox -31%.
Screening O=C1NC[C@@H](CCCCN2C[C@H](Cc3ccccc3)N(CCC3CCCCC3)C(=O)C2=O)N(CCc2ccc(O)cc2)C1=O returned DT40 TDP1 no CPT 3%, ATXN viability inactive, ATXN2 expr inh -6% and TDP1 cell CPT -5%.
`CCC1CSC(Nc2ccc(C(=O)/C=C/c3cccc(C)c3)cc2)=N1` (stereo unspecified) gave TGFb SMAD3 inh 18µM*, DT40 TDP1 no CPT 15µM*, ATXN viability inactive, ATXN2 expr inh -20%, TDP1 cell CPT 16µM* and HepG2 tox -101%.
CCc1ccc(NC(=O)c2ccc3c(=O)n4nc(Nc5ccccc5C)sc4nc3c2)cc1 was read as TGFb SMAD3 inh inconclusive, DT40 TDP1 no CPT 13µM*, ATXN viability inactive, ATXN2 expr inh -3%, TDP1 cell CPT 23µM* and HepG2 tox 7%.
Screening O=C(Oc1oc(-c2ccco2)nc1C=Nc1ccc(Cl)cc1)c1ccco1 returned TGFb SMAD3 inh -3%, DT40 TDP1 no CPT 9.2µM*, ATXN viability inactive, ATXN2 expr inh 49%, TDP1 cell CPT 10µM* and HepG2 tox 1%.
CC(=O)c1ccc(NC(=O)CSc2nc(-c3ccccc3C)nc3c2c(=O)n(C)c(=O)n3C)cc1 was read as TGFb SMAD3 inh 28%, DT40 TDP1 no CPT inconclusive, ATXN viability inactive, ATXN2 expr inh 0%, TDP1 cell CPT inconclusive and HepG2 tox 6%.
For C=C1C=C(C(F)F)n2ncc(C(=O)NC(C)CC)c2N1 (stereo unspecified) the results were TGFb SMAD3 inh -13%, DT40 TDP1 no CPT 1%, TDP1 cell CPT 4% and HepG2 tox 0%.
Screening CCCCn1nnnc1C(c1cc2ccccc2o1)N1CCN(c2c(C)cccc2C)CC1 (stereo unspecified) returned DT40 TDP1 no CPT 18µM*, ATXN viability inactive, ATXN2 expr inh 14% and TDP1 cell CPT inconclusive.

Screening results (PubChem BioAssay)
